Each compound was assayed against AMP-activated protein kinase, AMPK (Homo sapiens) (UniProt P54646+O43741+P54619+Q9UGJ0+Q9Y478+Q13131+Q9UGI9) (assay: AMP-dependent Kinase enzyme assay. An in vitro enzyme assay that detects ADP turnover that is directly proportional to AMPK activity. This uses naive AMPK that is activated during the assay with MK-8722). Conditions: 30 µM.
Format: functional
Design: scale not given: direction of the effect not stated beside the values

Row | SMILES | Percent Effect
1 | CN(CCOc1ccc(C#N)cc1)CC1CCS(=O)(=O)C1 (stereo not given) | 7.94%
2 | Cc1cc(C2CCCN(Cc3cccnc3)C2)n[nH]1 (stereo not given) | -0.765%
3 | Cc1cc(CNS(C)(=O)=O)ccc1N(C)C | 1.62%
4 | Cc1cc(C2CCCN(Cc3nnc(Cc4ccccc4)o3)C2)n[nH]1 (stereo not given) | 18%
5 | CCC(NC(=O)C(C)(C)C)c1ccccc1C (stereo not given) | 5.82%
6 | O=C(Cn1[nH]c2ccccc2c1=O)N1CCCC(CC2CC2)(C(=O)O)C1 (stereo not given) | -3.39%
7 | Cn1ccnc1C1(O)CCN(C(=O)Cc2ccccc2)CC1 | 13.3%
8 | Cc1nccn1CCCN1CCC(c2nccn2CC2CCC2)CC1 | -9.78%
9 | COCc1ncc(CN2CCC3(CCC(=O)N(CC(C)O)C3)CC2)cn1 (stereo not given) | -3.44%
10 | CN1CCN([C@H]2CCN(C(=O)c3cc(Cl)cn3C)C[C@H]2CCCO)CC1 | 13.2%
11 | CCN(Cc1cn(CC2CCNCC2)nn1)CC1CCCO1 (stereo not given) | 4.72%
12 | COc1cc(NC2CCCN(c3ncccn3)C2)cc(OC)c1 (stereo not given) | -64.1%
13 | CCC(c1ccc(F)cc1)S(=O)(=O)CCO (stereo not given) | 0.117%
14 | CCCn1cc(NC(=O)Nc2ccc(F)c(C(=O)NC)c2)cn1 | 8.23%
15 | CCc1cnc(CNC(=O)NCCCO)s1 | 9.14%
16 | CN(CCc1noc(C2CC2)n1)C(=O)CN1C(=O)COc2ccccc21 | -1.86%
17 | COC[C@@H]1CCCN1C(=O)CCc1c(C)nn(C)c1C | -3.67%
18 | CN(C)c1ncccc1NC(=O)COC1CCCC1 | 6.19%
19 | Cc1c(C(=O)NCCCS(C)(=O)=O)cccc1-c1ccccn1 | 10.6%
20 | COC(=O)CC1CN(Cc2ccn(-c3ccc(F)cc3)n2)CCO1 (stereo not given) | -6.96%

Row | SMILES | Percent Effect
21 | O=C(Cc1ccsc1)N1CCC[C@@H]1Cn1c(=O)oc2ccccc21 | 28.3%
22 | c1cc(CN2CCC[C@@H](Cn3nnc(-c4cnccn4)n3)C2)ccn1 | 6.31%
23 | CCc1noc(C(C)N2CCN(Cc3noc(C4CC4)n3)CC2)n1 (stereo not given) | 0.498%
24 | COCc1nc(C2CC2)nn1-c1ccccc1Cl | -1.23%
25 | COc1ncccc1-c1cc(C(=O)NC2CC2)ccn1 | -1.79%
26 | CC(c1ccc(F)cc1F)N1CCN(CCN2CCCC2=O)CC1 (stereo not given) | -18%
27 | O=C1CCC(=O)N1CCn1nnc(-c2cccc(Cl)c2)n1 | -7.61%
28 | CNC(=O)c1cccnc1NCc1ccc(Cn2cccn2)cc1 | -3.46%
29 | O=C(c1coc(COc2ccccc2F)n1)N1CCCO1 | 6.72%
30 | Cc1cc(C(=O)N2CCCC(c3ccc(C(=O)O)cc3)C2)c(C)o1 (stereo not given) | 4.65%
31 | Cc1ccc2[nH]c(CN(C)Cc3ccccc3C(=O)O)nc2c1 | 4.71%
32 | CCc1c(C)nc(-n2nc(-c3cccs3)cc2N)[nH]c1=O | -6.28%
33 | Cc1ccc(-c2cc(CN(CC(N)=O)CC(C)C)on2)cc1 | -6.41%
34 | CCc1ccccc1Nc1noc2c1CN(C(=O)c1ccn(C)n1)CC2 | -1.29%
35 | O=C(NCCc1cc(N2CCOCC2)nc(NC2CC2)n1)C1CCCO1 (stereo not given) | -0.703%
36 | CCN1CC(c2ccccc2)CC2(CCN(Cc3ncc[nH]3)CC2)C1 (stereo not given) | -6.2%
37 | Cc1cnn(CCCNC(=O)NC(C)C(=O)Nc2ccccc2)c1 (stereo not given) | 4.78%
38 | CCc1cc(=O)[nH]c(-c2ccc(NCCC(C)O)nc2)n1 (stereo not given) | -6.17%
39 | CC(C)(CN1CCC2(CCCNC2)C1)N1CCOCC1 (stereo not given) | -0.439%
40 | CCc1oc(C(=O)NCCSc2ncn[nH]2)cc1CN1CCCC1 | 1.9%
